Screening data: PubChem, several laboratories
Sampled rows, rich in hits. Any-hit rate of the full collection: about 1.7%.
CHT allo act: CHT positive allosteric modulators, primary screen, cell-based, membrane potential dye, choline EC20. High affinity choline transporter 1 (Homo sapiens), Q9GZV3. CHT-expressing cells; stronger effect = higher value; LV-AA mutant CHT in HEK293 cells. B-score at 10 µM. 310,000 compounds, 0.49% hits;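 active = initial fluorescence not abnormally high and integrated response B-score, plate-corrected, over 3 SD above library mean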
Target sequence (Q9GZV3 whole entry, looked up): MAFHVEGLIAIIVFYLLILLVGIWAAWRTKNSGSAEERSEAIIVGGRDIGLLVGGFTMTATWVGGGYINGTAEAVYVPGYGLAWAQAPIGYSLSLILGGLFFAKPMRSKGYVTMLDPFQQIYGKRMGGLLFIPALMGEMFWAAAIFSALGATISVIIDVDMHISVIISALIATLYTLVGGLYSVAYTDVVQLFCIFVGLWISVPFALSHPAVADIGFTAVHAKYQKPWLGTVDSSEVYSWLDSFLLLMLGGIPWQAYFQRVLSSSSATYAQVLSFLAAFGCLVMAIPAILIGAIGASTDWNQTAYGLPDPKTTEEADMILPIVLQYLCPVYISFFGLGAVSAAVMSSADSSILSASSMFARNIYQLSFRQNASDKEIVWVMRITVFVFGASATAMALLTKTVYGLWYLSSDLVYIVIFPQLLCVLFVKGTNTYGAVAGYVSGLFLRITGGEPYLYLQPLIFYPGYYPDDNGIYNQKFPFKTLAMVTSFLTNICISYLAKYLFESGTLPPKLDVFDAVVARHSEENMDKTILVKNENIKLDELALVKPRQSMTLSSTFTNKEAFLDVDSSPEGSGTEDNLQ
H9c2 TAG inh: inhibitors of triacylglycerol accumulation, primary screen, cell-based, uHTS, fluorescence, H9c2. H9c2 cells, Nile Red lipid (TAG) fluorescence; cells loaded with 200 µM oleic acid. inhibition, % at 12.5 µM. 230,000 compounds, 0.66% hits;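 active = pattern-corrected inhibition of lipid staining of at least 50% with the nuclear-stain viability signal not falling by more than 50%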;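 note: 0% = DMSO wells and 100% = triacsin C control wells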
CHT inh: inhibitors of human choline transporter CHT. High affinity choline transporter 1 (Homo sapiens), Q9GZV3. CHT-expressing cells, membrane potential dye, choline response; stronger effect = lower value. B-score at 10 µM. 310,000 compounds, 0.86% hits;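 active = B-score over 3 SD under the library average, and starting fluorescence ratio not unusually high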;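 note: choline stimulus applied at its EC90 after an EC20 pre-addition; B-score computed on integrated fluorescence ratio after choline addition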
beta cell repl: inducers of MIN6 beta-cell proliferation, primary screen, ATP luminescence, uHTS; MIN6 cells proliferation, ATPlite luminescence, 48 h; cells starved in 0.2% serum; 100% = growth in 10% serum; proliferation, % at 10 µM; 330,000 compounds, 0.29% hits;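 active = compounds whose signal lies at least 3.5 SD above the mean of all wells on their plate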;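 note: 0% = DMSO-treated cells in low-serum medium and 100% = 10% serum control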
CHT block conf: CHT inhibitors, confirmation, cell-based, membrane potential dye, duplicate; shares compounds with CHT inh; CHT-expressing cells, choline membrane potential dye; LV-to-AA substituted CHT, HEK293 cells; AID 493221, 2011; 2,400 compounds, 70% hits; CHT activity remaining % of control (stronger effect = lower value), % at 10 µM;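 active = choline transporter activity left, mean of duplicates at 10 µM, below buffer-only control mean minus 3 SD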;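 note: depolarization triggered by choline at its EC90 following an EC20 pre-addition; 0% = hemicholinium-3 full block and 100% = buffer-only control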
HEK293 CHT ctr: membrane potential effects in parental HEK293, counter-screen for CHT inhibitor project, cell-based, membrane potential dye | shares compounds with CHT inh | 2,400 compounds, 4% hits | AID 493222, 2011 | choline response; active = decrease or increase beyond buffer ±3SD | membrane potential ratio readout (active if shifted either direction beyond buffer ±3SD; no single direction) at 10 µM;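 note: parental cells lack the transporter so any hit is non-specific; ratio is peak minus trough fluorescence over baseline after EC90 choline challenge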
Starred values were filed as active, the others as inactive.

How did CC1CCCCN1C(=O)c1ccc(NC(=O)c2ccccc2Cl)cc1 (centres undefined) do in these assays?
CHT allo act: inactive; H9c2 TAG inh: -7; CHT inh: inactive; beta cell repl: 0

What do the screens show for `O=C(CN(c1ccc(F)cc1)S(=O)(=O)c1ccc2c(c1)OCCO2)NCc1ccccc1`?
CHT allo act: inactive; CHT inh: inactive; beta cell repl: 0

What do the screens show for `COc1ccc(C(CC(=O)c2ccc3c(c2)OCO3)C(=O)O)cc1OC` (centres undefined)?
H9c2 TAG inh: 2

What do the screens show for `Cn1nc(C(F)(F)F)c(-c2ccccc2)c1NC(=O)c1cccnc1`?
CHT allo act: inactive; H9c2 TAG inh: -1; CHT inh: -5.3*; beta cell repl: 1; CHT block conf: 32%*; HEK293 CHT ctr: inactive

How did N=c1n(Cc2ccc(Cl)cc2)c2ccccc2n1CC(O)COc1ccccc1 (centres undefined) do in these assays?
CHT allo act: inactive; H9c2 TAG inh: 73*; CHT inh: -9.2*; beta cell repl: -6; CHT block conf: 46%*; HEK293 CHT ctr: inactive

Results for O=C(c1ccc(O)cc1)c1ccc(Cl)cc1 ?
CHT allo act: inactive; H9c2 TAG inh: 5; CHT inh: -6*; beta cell repl: 0; CHT block conf: 50%*; HEK293 CHT ctr: inactive

Results for Cc1noc(/C=C/c2cccs2)c1S(=O)(=O)N1CCC(C(=O)NCCCN2CCC(C)CC2)CC1 ?
CHT allo act: inactive; H9c2 TAG inh: 12; CHT inh: -5.1*; beta cell repl: 0; CHT block conf: inactive; HEK293 CHT ctr: inactive

Results for Cc1cc(=O)oc2cc(OCC(=O)Nc3c(C)n(C)n(-c4ccccc4)c3=O)c(Cl)cc12 ?
H9c2 TAG inh: 10; beta cell repl: 6

How did COc1ccccc1CN1CC(C(=O)NCc2cc(F)cc(C(F)(F)F)c2)CCC1=O (centres undefined) do in these assays?
CHT allo act: inactive; CHT inh: inactive; beta cell repl: -2

How did O=S(=O)(NCc1ccc(F)cc1)c1ccc(Br)cc1Br do in these assays?
H9c2 TAG inh: -5; beta cell repl: -3

Results for Cc1ccc(OCCN2CCC2(C)C(=O)Nc2ccc3c(c2)OCCO3)cc1 (centres undefined) ?
H9c2 TAG inh: -11

What do the screens show for `O=C(CCN=C1NS(=O)(=O)c2ccccc21)OCc1cccc(Cl)c1`?
CHT allo act: inactive; H9c2 TAG inh: 3; CHT inh: inactive; beta cell repl: -2

How did CC(C)c1cc(CNC(=O)C2CCC(=O)N(CCc3ccc(Cl)cc3)C2)on1 (centres undefined) do in these assays?
CHT allo act: inactive; CHT inh: inactive; beta cell repl: 2

How did Cc1cc(SCC(=O)Nc2cccc(S(=O)(=O)NC3=NCCCCC3)c2)c(C)cc1Br do in these assays?
CHT allo act: inactive; CHT inh: -5*; beta cell repl: -4; CHT block conf: inactive; HEK293 CHT ctr: inactive

How did CC(=O)n1cc(N(C(=O)CCl)c2ccc([N+](=O)[O-])cc2)c2ccccc21 do in these assays?
CHT allo act: inactive; H9c2 TAG inh: 33; CHT inh: inactive; beta cell repl: -4

Results for Fc1ccc(-c2nc3c(-c4ccccc4)cnn3cc2CCN2CCOCC2)cc1 ?
CHT allo act: inactive; H9c2 TAG inh: 11; CHT inh: -10*; beta cell repl: -3; CHT block conf: 22%*; HEK293 CHT ctr: inactive

What do the screens show for `CCOC(=O)c1nc(C)nc(Sc2n[nH]c(-c3cc(C(F)(F)F)cc(C(F)(F)F)c3)n2)c1C`?
CHT allo act: inactive; H9c2 TAG inh: -3; CHT inh: inactive; beta cell repl: -4

How did O=S(=O)(NC1CCN(Cc2ccccc2)CC1)c1ccc2ccccc2c1 do in these assays?
CHT allo act: inactive; H9c2 TAG inh: -2; CHT inh: -5.7*; beta cell repl: -3; CHT block conf: inactive; HEK293 CHT ctr: inactive

What do the screens show for `CCC(CC)C(=O)N(C)c1c(C)nc2c(OCc3ccc(C#N)cc3)cccn12`?
H9c2 TAG inh: -17

Results for O=C(c1ccc(COc2ccccc2[N+](=O)[O-])o1)N1CCCCCC1 ?
CHT allo act: inactive; H9c2 TAG inh: -2; CHT inh: -6.1*; beta cell repl: -2; CHT block conf: 69%*; HEK293 CHT ctr: inactive

What do the screens show for `CCc1ccc(C(C)NC(=S)NCc2ccc(F)cc2)cc1` (centres undefined)?
CHT allo act: inactive; H9c2 TAG inh: -14; CHT inh: inactive; beta cell repl: -8

How did CC(NC(=O)c1ccc(Br)cc1)c1ccc2c(c1)CCCC2 (centres undefined) do in these assays?
CHT allo act: inactive; CHT inh: -9.7*; beta cell repl: 0; CHT block conf: inactive; HEK293 CHT ctr: inactive

How did COc1ccc(-c2csc(C(C#N)=C(O)CSc3nccn3C)n2)cc1OC do in these assays?
H9c2 TAG inh: -6

Results for COc1ccc(NC(=O)CSc2c3c(nc4ccccc24)CCCC3)c(OC)c1 ?
CHT allo act: inactive; CHT inh: inactive; beta cell repl: 0

Results for Fc1ccc(-c2nc3c(-c4ccc(F)cc4)cnn3cc2CCN2CCOCC2)cc1 ?
CHT allo act: inactive; H9c2 TAG inh: 5; CHT inh: -6.6*; beta cell repl: 2; CHT block conf: 59%*; HEK293 CHT ctr: inactive

What do the screens show for `CCn1cc(C(=O)N2CCN(Cc3ccc4c(c3)OCO4)CC2)c(=O)c2ccc(C)nc21`?
CHT allo act: inactive; H9c2 TAG inh: -65; CHT inh: inactive; beta cell repl: -3

What do the screens show for `O=C(NC1CCCC1)C1CCN(C(=O)c2cccc(Cl)c2)CC1`?
CHT allo act: inactive; CHT inh: inactive; beta cell repl: 4

Results for CN1/C(=C/C(=O)c2nc(S(C)(=O)=O)ncc2Cl)C(C)(C)c2ccccc21 ?
CHT allo act: inactive; CHT inh: -11*; beta cell repl: -5; CHT block conf: 54%*; HEK293 CHT ctr: inactive

What do the screens show for `O=C(Nc1ncc([N+](=O)[O-])s1)C1CC(=O)N(c2ccc(F)cc2)C1` (centres undefined)?
CHT allo act: inactive; CHT inh: -6.7*; beta cell repl: 0; CHT block conf: 40%*; HEK293 CHT ctr: inactive

Results for O=C(N/N=C/C1CC=CCC1)c1cc(-c2cccnc2)nc2ccccc12 (centres undefined) ?
CHT allo act: inactive; H9c2 TAG inh: 8; CHT inh: -11*; beta cell repl: 1; CHT block conf: 14%*; HEK293 CHT ctr: inactive

Results for CCCN(CC(=O)Nc1ccc(F)c(F)c1F)C(=O)Cn1c(=O)cnc2ccccc21 ?
CHT allo act: inactive; H9c2 TAG inh: 7; CHT inh: -11*; beta cell repl: 3; CHT block conf: 8.6%*; HEK293 CHT ctr: inactive
